An excerpt weighted towards active compounds, which were near 6.8% of everything screened.
A340 absorber – compound absorbs light at 340 nm. fold change at 10 µM. 65,000 tested, under 10 active. AID 708. compound absorbance at 340 nm, fold over control;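 active = at 10 µM dose, initial 340 nm absorbance at least 2 fold that of control wells; inactive = change under 2 fold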;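 note: initial absorbance extrapolated from kinetic A340 decline of NADH oxidation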
Spn DPM-DC inh – blocks S. pneumoniae diphosphomevalonate decarboxylase. purified DPM-DC, PK/LDH coupled NADH fluorescence. hit rate 0.49% among 65,000. calls only at 10 µM;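 active = the 320 compounds with the highest percent inhibition in the single-dose primary screen, excluding strongly autofluorescent ones, cut at about 32% in these data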;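 note: kinetic rate of NADH fluorescence loss reporting ADP formed by the decarboxylase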
Autofluor 339 – intrinsic fluorescence of library compounds, ex339/em460 – biochemical, MLSMR library, data from DPM-DC assay, artefact control, profiling panel | compound autofluorescence, ex339/em460 nm, NADH buffer; active compounds read high; 1 = no-compound wells, NADH background | fluorescence fold increase at 10 µM | hit rate 5.5% among 65,000;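 active = at 10 µM, mean starting fluorescence two-fold or more over control wells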;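 note: signal is the first read of a kinetic run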
NADH coupling – inhibitors of enzymes used to reach an NAD/NADH endpoint; coupled PK/LDH NADH assays, four targets; IC50, µM (titrated, usually from 10 µM), without a hit: at the highest dose inhibition; hit rate 0.02% among 65,000;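 active = single-dose screening hits from any of four coupled enzyme assays that gave an IC50 when retested across doses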;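 note: the DPM-DC format reads NADH fluorescence rather than 340 nm absorbance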
Spn PMK inh – S. pneumoniae PMK inhibition | inhibition, % at 10 µM | hit rate 0.49% among 65,000 | purified PMK, PK/LDH-coupled NADH absorbance 340 nm;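 active = top-ranked compounds by inhibition in the single 10 µM screen, taking a fixed number of the strongest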;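 note: 0% = full reaction with DMSO carrier and 100% = background rate without enzyme reaction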
MK inhibit – blocks S. pneumoniae mevalonate kinase; purified MK, PK/LDH-coupled NADH absorbance 340 nm; inhibition, % at 10 µM; hit rate 0.48% among 65,000; AID 555;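 active = ranked among the strongest by inhibition in the single 10 µM screen, a fixed top-ranked set picked for dose follow-up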
* = called active by the depositor; [ ] = another dose, or the depositor's remark.

For Cc1nnc2sc(-c3ccc(NC(=O)c4ccc(-c5ccc(Cl)cc5Cl)o4)cc3)nn12 the results were A340 absorber 1.1, Autofluor 339 3.9*, NADH coupling 6%, Spn PMK inh 1 and MK inhibit 11.
CCN1CCN(C(=O)c2cc3cc4cc(OC)ccc4nc3s2)CC1 was read as A340 absorber 1, Spn DPM-DC inh inactive, Autofluor 339 2.8*, NADH coupling 8%, Spn PMK inh 20 and MK inhibit 0.
Screening Cc1ccc(-c2cc(C(=O)Nc3cc(C)on3)c3ccccc3n2)c(C)c1 returned A340 absorber 1, Spn DPM-DC inh inactive, Autofluor 339 1.2, NADH coupling 1%, Spn PMK inh 3 and MK inhibit 1.
Screening CCn1c(=O)c(C(=O)Nn2c(C)nc3ccccc3c2=O)c(O)c2ccccc21 returned A340 absorber 1, Spn DPM-DC inh inactive, Autofluor 339 1, NADH coupling 7%, Spn PMK inh 5 and MK inhibit 8.
COC(=O)c1c(NC(=O)c2ccc(Br)s2)sc2c1CCC2 was read as A340 absorber 1.1, Spn DPM-DC inh inactive, Autofluor 339 1.7, NADH coupling 4%, Spn PMK inh 1 and MK inhibit 7.
Screening O=C1Nc2ccc(S(=O)(=O)N3CCOCC3)c3cccc1c23 returned A340 absorber 1.1, Autofluor 339 4*, NADH coupling 2%, Spn PMK inh 0 and MK inhibit 4.
Screening Cn1c(-c2ccccc2)cc2c3no[n+]([O-])c3ccc21 returned A340 absorber 1.1, Spn DPM-DC inh inactive, Autofluor 339 1.1, NADH coupling 7%, Spn PMK inh 9 and MK inhibit 7.
`Cc1ccc(NC(=O)CS(=O)CC(=O)Nc2ccc3c(c2)OCO3)cc1Cl` (configuration not stated) gave A340 absorber 1, Spn DPM-DC inh inactive, Autofluor 339 1.1, NADH coupling 3%, Spn PMK inh 4 and MK inhibit 4.
Screening CCOC(=O)C1CCCN(Cc2ccccc2C)C1 (configuration not stated) returned A340 absorber 1.1, Spn DPM-DC inh inactive, Autofluor 339 1.1, NADH coupling 14%, Spn PMK inh 0 and MK inhibit 42*.
CCOC(=O)c1c(NC(=O)Cc2cccs2)sc2c1CCCC2 was read as A340 absorber 1, Spn DPM-DC inh inactive, Autofluor 339 1.1, NADH coupling 5%, Spn PMK inh 16 and MK inhibit 0.
CC(O)COc1ccc(/C(=N/O)c2ccccc2)cc1 (configuration not stated) was read as A340 absorber 1, Spn DPM-DC inh active, Autofluor 339 1, NADH coupling 22%, Spn PMK inh 0 and MK inhibit 18.
For N=c1c(C(=O)NCc2ccc3c(c2)OCO3)cc2c(=O)n3ccccc3nc2n1Cc1cccnc1 the results were A340 absorber 1, Spn DPM-DC inh inactive, Autofluor 339 1.6, NADH coupling 2%, Spn PMK inh 1 and MK inhibit 4.
`N#CCCCSC1=C(C#N)C(c2ccccc2Cl)CC(=O)N1` (configuration not stated) gave A340 absorber 1, Spn DPM-DC inh inactive, Autofluor 339 1.1, NADH coupling 4%, Spn PMK inh 8 and MK inhibit 4.
CCOC(=O)N1CCN(S(=O)(=O)c2ccc(C(=O)Nc3nc4ccccc4s3)cc2)CC1 was read as A340 absorber 1.1, Autofluor 339 4.5*, NADH coupling 11%, Spn PMK inh 13 and MK inhibit 8.
For COC(=O)CC1C(=O)NCCN1C(=O)Nc1ccccc1 (configuration not stated) the results were A340 absorber 1, Spn DPM-DC inh inactive, Autofluor 339 1, NADH coupling 8%, Spn PMK inh 24 and MK inhibit 0.
For CC1(C)OC(=O)C(=CNC(Cc2c[nH]c3ccccc23)C(=O)O)C(=O)O1 (configuration not stated) the results were A340 absorber 1, Spn DPM-DC inh inactive, Autofluor 339 1.1, NADH coupling 4%, Spn PMK inh 9 and MK inhibit 0.
`O=c1nc(-c2ccccc2)c2cc(Cl)ccc2[nH]1` gave A340 absorber 1.1, Spn DPM-DC inh inactive, Autofluor 339 3.1*, NADH coupling 12%, Spn PMK inh 8 and MK inhibit 13.
Screening O=C(Nc1nc(-c2cc3ccccc3oc2=O)cs1)c1ccco1 returned A340 absorber 1.1, Autofluor 339 2.1*, NADH coupling 0%, Spn PMK inh 0 and MK inhibit 0.
`COc1ccc2nc3oc(C(=O)N4CCCCC4)cc3cc2c1` gave A340 absorber 1, Autofluor 339 3.4*, NADH coupling 16%, Spn PMK inh 9 and MK inhibit 0.
Screening NS(=O)(=O)c1ccc(CCNC(=O)COC(=O)C2CCCN2C(=O)c2cccs2)cc1 (configuration not stated) returned A340 absorber 1, Spn DPM-DC inh inactive, Autofluor 339 1, NADH coupling 5%, Spn PMK inh 16 and MK inhibit 0.
Screening C[C@@H]1C[C@H](O)c2cc(Cl)ccc2N1 returned A340 absorber 0.99, Spn DPM-DC inh inactive, Autofluor 339 1, NADH coupling 4%, Spn PMK inh 13 and MK inhibit 9.
For CCOc1cc(CN2CCN(C(=O)c3ccco3)CC2)ccc1OC the results were A340 absorber 1.1, Spn DPM-DC inh inactive, Autofluor 339 1, NADH coupling 7%, Spn PMK inh 0 and MK inhibit 51*.
CN1CC(=O)NC1=NC(=O)C12CC3CC(CC(C3)C1)C2 was read as A340 absorber 1, Spn DPM-DC inh active, Autofluor 339 0.6, NADH coupling 17%, Spn PMK inh 11 and MK inhibit 0.
Screening O=C(CSCc1cccc(F)c1)N1CCN(c2ccccc2)CC1 returned A340 absorber 1, Spn DPM-DC inh inactive, Autofluor 339 1, NADH coupling 12%, Spn PMK inh 25* and MK inhibit 7.
For CCN1CCN(C(=O)c2cc3nc(-c4ccccc4)cc(C(F)(F)F)n3n2)CC1 the results were A340 absorber 1.1, Spn DPM-DC inh inactive, Autofluor 339 1.5, NADH coupling 7%, Spn PMK inh 10 and MK inhibit 10.
For Cc1cccc(-n2c(N)c(C(=O)NCCN3CCOCC3)c3nc4ccccc4nc32)c1 the results were A340 absorber 1.1, Autofluor 339 5.1*, NADH coupling 5%, Spn PMK inh 10 and MK inhibit 0.
For CCc1ccc(CN(C)CCc2ccccn2)cc1 the results were A340 absorber 1, Spn DPM-DC inh inactive, Autofluor 339 1, NADH coupling 7%, Spn PMK inh 0 and MK inhibit 52*.
CC1Cc2ccccc2C(=O)N1 (configuration not stated) was read as A340 absorber 1, Spn DPM-DC inh inactive, Autofluor 339 1.1, NADH coupling 8%, Spn PMK inh 11 and MK inhibit 10.
